Test results: PubChem BioAssay AID1159580 (chemical genetic matrix, 2015)
Hit rate of the full screen: of about 5,500 compounds, about 2,000 (36%) were called active. Another 18% or so got no clear call; they are omitted. Cut-off read from the data, not from the text of the source: active = normalized growth mostly below about 0.91 (no sharp cut-off); inconclusive = no clear call, values can overlap the other calls; inactive = mostly above about 0.92. Some of the results follow.

Test: chemical genetic growth profiling, strain panel (AID 1159580);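 note: tested at 20 µM; growth read once vehicle control cultures reached saturation at 30 °C; 1 = growth at the plate median or of vehicle wells; lower values mean less growth of the strain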
Conditions: growth OD

Measured: normalized growth

CCCCOC(=O)c1ccc(N)cc1
active: S. cerevisiae deletion strains, locus YKL160W, strain elf1, active compounds read low 0.875 | S. cerevisiae deletion strains, locus YKR001C, strain vps1, active compounds read low 0.693 | S. cerevisiae deletion strains, locus YKR026C, strain gcn3, active compounds read low 0.91 | S. cerevisiae deletion strains, locus YKR091W, strain srl3, active compounds read low 0.907 | S. cerevisiae deletion strains, locus YLL001W, strain dnm1, active compounds read low 0.825 | S. cerevisiae deletion strains, locus YLL026W, active compounds read low 0.888 | S. cerevisiae deletion strains, locus YLL041C, strain sdh2, active compounds read low 0.899 | S. cerevisiae deletion strains, locus YLR027C, strain aat2, active compounds read low 0.878 | S. cerevisiae deletion strains, locus YLR221C, strain rsa3, active compounds read low 0.841 | S. cerevisiae deletion strains, locus YLR258W, strain gsy2, active compounds read low 0.873 | S. cerevisiae deletion strains, locus YLR262C, strain YPT6 (second series), active compounds read low 0.433 | S. cerevisiae deletion strains, locus YLR268W, strain sec22, active compounds read low 0.86 | S. cerevisiae deletion strains, locus YLR320W, strain mms22, active compounds read low 0.635 | S. cerevisiae deletion strains, locus YLR342W, strain FKS1 (second series), active compounds read low 0.661 | S. cerevisiae deletion strains, locus YLR342W, strain FKS1, active compounds read low 0.605 | S. cerevisiae deletion strains, locus YLR370C, strain arc18, active compounds read low 0.844 | S. cerevisiae deletion strains, locus YLR371W, strain rom2, active compounds read low 0.886 | S. cerevisiae deletion strains, locus YLR418C, strain cdc73, active compounds read low 0.765 | S. cerevisiae deletion strains, locus YML032C, strain rad52, active compounds read low 0.905 | S. cerevisiae deletion strains, locus YML120C, strain ndi1, active compounds read low 0.897 | S. cerevisiae deletion strains, locus YMR058W, strain fet3, active compounds read low 0.881 | S. cerevisiae deletion strains, locus YMR125W, strain sto1, active compounds read low 0.871 | S. cerevisiae deletion strains, locus YMR129W, active compounds read low 0.922 | S. cerevisiae deletion strains, locus YMR205C, strain PFK2, active compounds read low 0.793 | S. cerevisiae deletion strains, locus YMR223W, strain ubp8, active compounds read low 0.902 | S. cerevisiae deletion strains, locus YMR307W, strain GAS1, active compounds read low 0.319 | S. cerevisiae deletion strains, locus YNL071W, strain lat1, active compounds read low 0.653 | S. cerevisiae deletion strains, locus YNL209W, strain ssb2, active compounds read low 0.927 | S. cerevisiae deletion strains, locus YNL233W, strain BNI4, active compounds read low 0.86 | S. cerevisiae deletion strains, locus YNL307C, strain MCK1, active compounds read low 0.868 | S. cerevisiae deletion strains, locus YNR049C, strain mso1, active compounds read low 0.905 | S. cerevisiae deletion strains, locus YOR001W, strain rrp6, active compounds read low 0.853 | S. cerevisiae deletion strains, locus YOR070C, strain gyp1, active compounds read low 0.9 | S. cerevisiae deletion strains, locus YOR083W, strain WHI5, active compounds read low 0.862 | S. cerevisiae deletion strains, locus YOR106W, strain vam3, active compounds read low 0.771 | S. cerevisiae deletion strains, locus YOR184W, strain ser1, active compounds read low 0.817 | S. cerevisiae deletion strains, locus YOR265W, strain rbl2, active compounds read low 0.902 | S. cerevisiae deletion strains, locus YOR270C, strain vph1, active compounds read low 0.489 | S. cerevisiae deletion strains, locus YPL051W, strain arl3, active compounds read low 0.725 | S. cerevisiae deletion strains, locus YPL078C, strain atp4, active compounds read low 0.795 | S. cerevisiae deletion strains, locus YPL106C, strain sse1, active compounds read low 0.792 | S. cerevisiae deletion strains, locus YPL240C, strain hsp82, active compounds read low 0.914 | S. cerevisiae deletion strains, strain wtn01, active compounds read low 0.871
inactive: S. cerevisiae deletion strains, locus YJR075W, strain HOC1, active compounds read low 0.888 | S. cerevisiae deletion strains, locus YKL009W, strain mrt4, active compounds read low 0.946 | S. cerevisiae deletion strains, locus YKL068W, active compounds read low 0.962 | S. cerevisiae deletion strains, locus YKL085W, strain MDH1 (second series), active compounds read low 0.961 | S. cerevisiae deletion strains, locus YKL085W, strain MDH1, active compounds read low 0.961 | S. cerevisiae deletion strains, locus YKL190W, strain CNB1, active compounds read low 0.975 | S. cerevisiae deletion strains, locus YLR039C, strain RIC1, active compounds read low 0.783 | S. cerevisiae deletion strains, locus YLR058C, strain SHM2, active compounds read low 0.979 | S. cerevisiae deletion strains, locus YLR102C, strain apc9, active compounds read low 0.955 | S. cerevisiae deletion strains, locus YLR113W, strain HOG1, active compounds read low 0.954 | S. cerevisiae deletion strains, locus YLR262C, strain YPT6, active compounds read low 0.775 | S. cerevisiae deletion strains, locus YLR330W, strain CHS5, active compounds read low 0.947 | S. cerevisiae deletion strains, locus YLR357W, strain rsc2, active compounds read low 0.942 | S. cerevisiae deletion strains, locus YLR384C, strain iki3, active compounds read low 0.946 | S. cerevisiae deletion strains, locus YML016C, strain PPZ1, active compounds read low 0.981 | S. cerevisiae deletion strains, locus YML124C, strain tub3, active compounds read low 0.939 | S. cerevisiae deletion strains, locus YMR078C, strain ctf18, active compounds read low 0.933 | S. cerevisiae deletion strains, locus YMR231W, strain pep5, active compounds read low 0.931 | S. cerevisiae deletion strains, locus YMR263W, strain SAP30, active compounds read low 0.93 | S. cerevisiae deletion strains, locus YNL067W, strain RPL9B, active compounds read low 0.907 | S. cerevisiae deletion strains, locus YNL128W, strain TEP1, active compounds read low 0.989 | S. cerevisiae deletion strains, locus YNL153C, strain GIM3, active compounds read low 0.939 | S. cerevisiae deletion strains, locus YNL183C, strain NPR1, active compounds read low 0.934 | S. cerevisiae deletion strains, locus YNL248C, strain rpa49, active compounds read low 0.904 | S. cerevisiae deletion strains, locus YNL250W, strain rad50, active compounds read low 0.934 | S. cerevisiae deletion strains, locus YNL271C, strain bni1, active compounds read low 0.938 | S. cerevisiae deletion strains, locus YNL298W, strain CLA4, active compounds read low 0.939 | S. cerevisiae deletion strains, locus YNL322C, strain KRE1 (second series), active compounds read low 0.91 | S. cerevisiae deletion strains, locus YNL322C, strain KRE1, active compounds read low 0.987 | S. cerevisiae deletion strains, locus YNR052C, strain pop2, active compounds read low 0.949 | S. cerevisiae deletion strains, locus YOL006C, strain TOP1, active compounds read low 0.64 | S. cerevisiae deletion strains, locus YOL012C, strain htz1 0.742 | S. cerevisiae deletion strains, locus YOL147C, strain pex11, active compounds read low 0.937 | S. cerevisiae deletion strains, locus YOR061W, strain CKA2, active compounds read low 0.986 | S. cerevisiae deletion strains, locus YOR069W, strain VPS5, active compounds read low 0.987 | S. cerevisiae deletion strains, locus YOR080W, strain dia2, active compounds read low 0.95 | S. cerevisiae deletion strains, locus YOR136W, strain idh2, active compounds read low 0.956 | S. cerevisiae deletion strains, locus YOR144C, strain elg1, active compounds read low 0.961 | S. cerevisiae deletion strains, locus YOR231W, strain MKK1, active compounds read low 0.987 | S. cerevisiae deletion strains, locus YOR290C, strain snf2, active compounds read low 0.867 | S. cerevisiae deletion strains, locus YOR316C, strain cot1, active compounds read low 0.955 | S. cerevisiae deletion strains, locus YPL055C, strain LGE1, active compounds read low 0.889 | S. cerevisiae deletion strains, locus YPL241C, strain CIN2, active compounds read low 0.98 | S. cerevisiae deletion strains, locus YPL256C, strain CLN2, active compounds read low 0.967 | S. cerevisiae deletion strains, locus YPR119W, strain clb2, active compounds read low 0.949 | S. cerevisiae deletion strains, locus YPR141C, strain kar3, active compounds read low 0.933 | S. cerevisiae deletion strains, locus YPR163C, strain tif3, active compounds read low 0.946 | S. cerevisiae deletion strains, locus YPR167C, strain met16, active compounds read low 0.96 | S. cerevisiae strains, strain wild type, active compounds read low 0.949
